Measured values taken from PubChem BioAssay (EPA / NIEHS).
Activity calls are given as the source filed them. How the source made its calls: active means hit-call score of the fitted dose curve at least 0.9, where 1 is the maximum; inactive means score below 0.9.

Tests used:
[1] = read-out: Vascular endothelial growth factor receptor 2 (Homo sapiens) (UniProt P35968); assay: BSK_4H_VEGFRII: BioMAP Diversity Plus: 4H Assay for Vascular endothelial growth factor receptor 2 (VEGFR2) Biomarker Activity (AID 2283031); details: primary human endothelial cells (HUVEC); actives raise or lower the signal;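 on AC50: cell-surface VEGFR2 protein level quantified by ELISA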
Method in brief: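 Primary human umbilical vein endothelial cells in the BioMAP 4H system were dosed with test chemical, and 24 h later VEGFRII was measured by ELISA. Activity was fitted bidirectionally against DMSO as negative control and baseline.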

[2] = read-out: Human Leukocyte Antigen - DR isotype (HLADR), HLA-DRA (gene 3122); assay: BSK_BE3C_HLADR: BioMAP Diversity Plus: BE3C Assay for Human Leukocyte Antigen - DR isotype (HLADR) Biomarker Activity (AID 2283032); details: primary human bronchial epithelial cells; actives raise or lower the signal
Method in brief: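 Cell-surface HLA-DR ELISA readout at 24 h after dosing in the BE3C primary human lung bronchial epithelial system; gain or loss of signal against DMSO, with parallel sulforhodamine B staining of total protein for overt cytotoxicity.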

[3] = read-out: Vascular cell adhesion molecule 1 (VCAM1), VCAM1 (gene 7412); assay: BSK_4H_VCAM1: BioMAP Diversity Plus: 4H Assay for Vascular cell adhesion molecule 1 (VCAM1) Biomarker Activity (AID 2283033); details: primary human endothelial cells (HUVEC); actives raise or lower the signal
Method in brief: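 VCAM-1 ELISA read 24 h after chemical dosing of HUVEC in the BioMAP 4H system, with gain or loss of signal fitted relative to DMSO. Parallel SRB staining (560 nm) checked overt cytotoxicity.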

[4] = read-out: Monokine induced gamma interferon (MIG), CXCL9 (gene 4283); assay: BSK_BE3C_MIG: BioMAP Diversity Plus: BE3C Assay for Monokine induced gamma interferon (MIG) Biomarker Activity (AID 2283035); details: primary human bronchial epithelial cells; actives raise or lower the signal
Method in brief: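 hu bronchial epithelial 1° cells, 24 h cpd; MIG by ELISA; bidirectional fit, DMSO = baseline.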

[5] = read-out: Transforming growth factor beta 1 (TGFb1), TGFB1 (gene 7040); assay: BSK_BE3C_TGFb1: BioMAP Diversity Plus: BE3C Assay for Transforming growth factor beta 1 (TGFb1) Biomarker Activity (AID 2283036); details: primary human bronchial epithelial cells; actives raise or lower the signal
Method in brief: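 ELISA readout of TGF-b1 from human lung bronchial epithelial primary cells, taken 24 h post-treatment. Gain or loss of signal fitted relative to DMSO baseline, with parallel SRB staining for overt cytotoxicity.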

[6] = read-out: Plasminogen activator inhibitor-1 (PAI1), SERPINE1 (gene 5054); assay: BSK_BE3C_PAI1: BioMAP Diversity Plus: BE3C Assay for Plasminogen activator inhibitor-1 (PAI1) Biomarker Activity (AID 2283037); details: primary human bronchial epithelial cells; actives raise or lower the signal
Method in brief: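 PAI-1 was measured by ELISA in human primary bronchial epithelial cultures 24 h after chemical dosing, with cytotoxicity checked by SRB total-protein staining in parallel cultures. Activity was fitted in both directions relative to DMSO.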

[7] = read-out: urokinase plasminogen activator (uPA), PLAU (gene 5328); assay: BSK_BE3C_uPA: BioMAP Diversity Plus: BE3C Assay for urokinase plasminogen activator (uPA) Biomarker Activity (AID 2283038); details: primary human bronchial epithelial cells; actives raise or lower the signal
Method in brief: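 Human primary bronchial epithelial cells were exposed to chemical for 24 h, then uPA levels were measured by ELISA. Responses were fitted bidirectionally against DMSO as negative control and baseline. Parallel SRB staining of total protein gauged overt cytotoxicity.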

[8] = read-out: Urokinase-type plasminogen activator receptor (uPAR), PLAUR (gene 5329); assay: BSK_BE3C_uPAR: BioMAP Diversity Plus: BE3C Assay for Urokinase-type plasminogen activator receptor (uPAR) Biomarker Activity (AID 2283039); details: primary human bronchial epithelial cells; actives raise or lower the signal
Method in brief: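 uPAR levels were measured by ELISA after 24 h compound treatment of primary human bronchial epithelial cells, fitted in both directions relative to DMSO. Parallel SRB staining served as the cytotoxicity read-out.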

[9] = read-out: Interleukin-6 (IL6), IL6 (gene 3569); assay: BSK_CASM3C_IL6: BioMAP Diversity Plus: CASM3C Assay for Interleukin-6 (IL6) Biomarker Activity for (AID 2283040); details: primary human coronary artery smooth muscle cells; actives raise or lower the signal
[10] = read-out: Tissue plasminogen activator (tPA), PLAT (gene 5327); assay: BSK_BE3C_tPA: BioMAP Diversity Plus: BE3C Assay for Tissue plasminogen activator (tPA) Biomarker Activity (AID 2283041); details: primary human bronchial epithelial cells; actives raise or lower the signal
Method in brief: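 tPA measured by ELISA 24 h after dosing human primary bronchial epithelial cells (BE3C system). Changes in either direction were fitted against DMSO. Parallel cultures were stained with SRB to flag overt cytotoxicity.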

[11] = read-out: Interleukin-8 (IL8), CXCL8 (gene 3576); assay: BSK_CASM3C_IL8: BioMAP Diversity Plus: CASM3C Assay for Interleukin-8 (IL8) Biomarker Activity (AID 2283042); details: primary human coronary artery smooth muscle cells; actives raise or lower the signal;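 further: IL-8 protein level quantified by ELISA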
[12] = read-out: Human Leukocyte Antigen - DR isotype (HLADR), HLA-DRA (gene 3122); assay: BSK_CASM3C_HLADR: BioMAP Diversity Plus: CASM3C Assay for Human Leukocyte Antigen - DR isotype (HLADR) Biomarker Activity (AID 2283043); details: primary human coronary artery smooth muscle cells; actives raise or lower the signal;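 further: cell-surface HLA-DR protein level quantified by ELISA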
[13] = read-out: Macrophage colony-stimulating factor (MCSF), CSF1 (gene 1435); assay: BSK_CASM3C_MCSF: BioMAP Diversity Plus: CASM3C Assay for Macrophage colony-stimulating factor (MCSF) Biomarker Activity (AID 2283044); details: primary human coronary artery smooth muscle cells; actives raise or lower the signal;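 further: M-CSF protein amount quantified by ELISA after 24 h exposure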
[14] = read-out: Low-density lipoprotein receptor (LDLR), LDLR (gene 3949); assay: BSK_CASM3C_LDLR: BioMAP Diversity Plus: CASM3C Assay for Low-density lipoprotein receptor (LDLR) Biomarker Activity (AID 2283045); details: primary human coronary artery smooth muscle cells; actives raise or lower the signal;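 further: LDLR protein level on the cell surface quantified by ELISA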
[15] = read-out: Monocyte Chemoattractant Protein-1 (MCP1), CCL2 (gene 6347); assay: BSK_CASM3C_MCP1: BioMAP Diversity Plus: CASM3C Assay for Monocyte Chemoattractant Protein-1 (MCP1) Biomarker Activity (AID 2283046); details: primary human coronary artery smooth muscle cells; actives raise or lower the signal;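 further: MCP-1 level quantified by ELISA 24 h after dosing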
[16] = BSK_CASM3C_Proliferation: Cell Proliferation Assessment in the BioMAP Diversity Plus: CASM3C Assay (AID 2283047); details: primary human coronary artery smooth muscle cells;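 further: sulforhodamine B total protein stain as relative cell number at 560 nm; sub-confluent cells exposed 48 h before staining; fitted both ways against DMSO so gain or loss of cell number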
[17] = read-out: Monokine induced gamma interferon (MIG), CXCL9 (gene 4283); assay: BSK_CASM3C_MIG: BioMAP Diversity Plus: CASM3C Assay for Monokine induced gamma interferon (MIG) Biomarker Activity (AID 2283048); details: primary human coronary artery smooth muscle cells; actives raise or lower the signal
[18] = read-out: serum amyloid A (SAA), SAA1 (gene 6288); assay: BSK_CASM3C_SAA: BioMAP Diversity Plus: CASM3C Assay for serum amyloid A (SAA) Biomarker Activity (AID 2283049); details: primary human coronary artery smooth muscle cells; actives raise or lower the signal;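 further: SAA protein level quantified by ELISA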
[19] = BSK_CASM3C_SRB: Viability Assessment in the BioMAP Diversity Plus: CASM3C Assay (AID 2283050); details: primary human coronary artery smooth muscle cells

Measured: AC50

CCOC(=O)O[C@H](C)OC(=O)c1ccc2c(c1)cc(C(=O)NC1CCN(C(C)C)CC1)n2Cc1cc(-c2ccc(Cl)s2)on1
active: [1] 5.06 µM | [2] 10.7 µM | [3] 5.44 µM | [4] 14.4 µM | [5] 11.8 µM | [6] 12.1 µM | [7] 9.63 µM | [8] 9.89 µM | [9] 9.24 µM | [10] 9.95 µM | [11] 8.81 µM | [12] 5.85 µM | [13] 5.13 µM | [15] 7.49 µM | [16] 2.41 µM | [17] 9.34 µM | [18] 6.05 µM | [19] 6.15 µM
inactive: [14]

CCO[Si](CCCNC(N)=O)(OCC)OCC
inactive: all assays above

c1ccc2n[nH]nc2c1
inactive: all assays above

O=C1CCC(C2CCCCC2)CC1
active: [2] 25.9 µM
inactive: all other assays above

Clc1ccccc1C(c1ccccc1)(c1ccccc1)n1ccnc1
active: [2] 8.22 µM | [3] 33.5 µM | [4] 9.5 µM | [5] 6.45 µM | [6] 7.59 µM | [7] 9.81 µM | [8] 9.68 µM | [9] 31.9 µM | [10] 5.41 µM | [11] 36.6 µM | [12] 28 µM | [13] 32.6 µM | [14] 36.9 µM | [15] 34.4 µM | [16] 22.5 µM | [17] 39.2 µM | [18] 27.1 µM | [19] 29.1 µM
inactive: [1]

CC(O)CC(C)(C)O (centres undefined)
inactive: all assays above

CN1C(=O)CC[C@H]1c1cccnc1
inactive: all assays above

CC1=CC(=O)/C(=C(/C)O)C(=O)O1
inactive: all assays above

O=C(O)c1ccccc1-n1cc(C(=O)O)c(=O)c2cc(Nc3c(F)cc(F)cc3Cl)c(Cl)cc21
inactive: all assays above

CCCCCCCCOc1ccc(C(=O)c2ccccc2)c(O)c1
inactive: all assays above

CCCCCCCCN(C)CCCCCCCC
inactive: all assays above

CCN(Cc1cccc(S(=O)(=O)O)c1)c1ccc(C(=C2C=CC(=[N+](CC)Cc3cccc(S(=O)(=O)O)c3)C=C2)c2ccccc2S(=O)(=O)[O-])cc1
inactive: all assays above

Oc1ccccc1
inactive: all assays above

O=C(O)Cc1cc(I)c(Oc2ccc(O)c(I)c2)c(I)c1
active: [2] 17.6 µM | [3] 18.7 µM | [4] 33.9 µM | [6] 15.2 µM | [8] 32.8 µM | [9] 29.6 µM | [10] 15.9 µM
inactive: all other assays above

C[C@]12CC[C@@H]3c4ccc(O)cc4CC[C@H]3[C@@H]1CC[C@H]2O
active: [16] 13.2 µM
inactive: all other assays above

O=c1[nH]sc2ccccc12
active: [2] 28.1 µM | [3] 7.17 µM | [4] 32.3 µM | [5] 20 µM | [6] 37.2 µM | [7] 33.6 µM | [8] 35 µM | [9] 8.69 µM | [10] 11 µM | [11] 14.6 µM | [12] 5.36 µM | [13] 14.9 µM | [14] 12.7 µM | [15] 13.1 µM | [16] 1.89 µM | [17] 10.7 µM | [18] 20.4 µM | [19] 17.3 µM
inactive: [1]
